Rows were chosen to be rich in hits. Some 6.8% of all compounds tested hit in one or more screens of this group.
HCV NS3h FP: hepatitis C NS3 helicase inhibition, primary screen; NS3h Cy5-dT15 DNA binding, fluorescence polarization; inhibition, % at 100 µM; hit rate 1.6% among 16,000; AID 687043;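 active = inhibition above the average over every tested compound plus 3 SD, cut at about 40% in these data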
Cy5 interf NS3h: counter-screen for HCV NS3 helicase inhibitors: fluorescence interference; Cy5-dT15 DNA with NS3h; actives lie on both sides; signal over control mean, under 1 quenches; fluorescence interference ratio at 100 µM; hit rate 6% among 16,000; AID 720488;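 active = compound fluorescence over control fluorescence at most 0.8, a quencher, or at least a set upper limit, an enhancer; inactive = ratio between 0.8 and the set upper limit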
HCV NS3h conf: confirmation of hepatitis C virus NS3 helicase inhibitors | shares compounds with HCV NS3h FP | NS3h binding to Cy5-dT15 DNA, fluorescence polarization | inhibition, % at 100 µM | hit rate 20% among 240;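 active = percent inhibition of 50% or more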
SSB FP counter: E. coli SSB-DNA binding inhibition, NS3h counter-screen; shares compounds with HCV NS3h FP; E. coli SSB binding Cy5-dT15, fluorescence polarization; inhibition, % at 100 µM; hit rate 40% among 240;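 active = inhibition of at least 50%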;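 note: displacers lower Cy5 polarization so higher inhibition means more SSB displaced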
Target sequence (P0AGE0 whole entry, looked up): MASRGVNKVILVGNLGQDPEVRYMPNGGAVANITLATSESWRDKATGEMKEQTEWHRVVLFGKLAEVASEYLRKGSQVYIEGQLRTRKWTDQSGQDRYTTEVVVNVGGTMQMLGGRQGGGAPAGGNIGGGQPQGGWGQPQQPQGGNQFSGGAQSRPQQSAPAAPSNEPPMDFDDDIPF
Cy5 SSB fluor CB: enhances or quenches Cy5-DNA fluorescence with E. coli SSB. shares compounds with HCV NS3h FP. Cy5-dT15/E. coli SSB fluorescence interference; actives lie on both sides. fluorescence interference ratio at 100 µM. hit rate 8% among 240. AID 720487;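 active = fluorescence interference ratio at or above 1.2, signal boosting, or at or below 0.8, signal quenching; inactive = ratio between 0.8 and 1.2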;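 note: ratio of compound well signal to mean negative control signal so 1 means no effect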
Cy5 fluor confirm: Cy5 fluorescence interference, confirmation counter-screen; shares compounds with HCV NS3h FP; Cy5-dT15 DNA/NS3h fluorescence interference counterscreen; fluorescence interference ratio at 100 µM, hits read low; hit rate 44% among 240;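 active = fluorescence interference ratio at or below 0.8 quencher or at or above a set limitenhancer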;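 note: ratio of compound fluorescence to mean of negative controls so 1 means no interference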
* = called active by the depositor; / = no result given.

SMILES	HCV NS3h FP	Cy5 interf NS3h	HCV NS3h conf	SSB FP counter	Cy5 SSB fluor CB	Cy5 fluor confirm
O=C(c1cc(Cl)ccc1Cl)N1CCOCC1	6.3	1.11	/	/	/	/
O=C1NC(=O)N(c2ccccc2)C(=O)/C1=C\c1ccc(-c2cccc(C(=O)O)c2)o1	50.8*	0.984	38.3	52.7*	0.919	0.921
CCC1=NN2C(=N)/C(=C/c3ccc(-c4cccc(C(=O)O)c4)o3)C(=O)N=C2S1	52.2*	1.01	26.7	86.7*	0.926	0.846
C=C1CSc2nc(=O)c3c4c(sc3n21)CCC4	5.8	0.938	/	/	/	/
CN(C)c1ccc(/C=C(\NC(=O)c2ccccc2)C(=O)N/N=C\c2cc(O)ccc2[N+](=O)[O-])cc1	44.9*	0.646*	24.5	75.7*	0.791*	0.728*
COCCOC(=O)c1c(C)oc2ccc(OCc3cccc(F)c3)cc12	8.8	0.927	/	/	/	/
COc1cc(C=C2C(=O)NC(=O)NC2=O)cc(Br)c1OCc1ccc([N+](=O)[O-])cc1	73.4*	0.729*	19.3	44.2	0.855	0.581*
CC(C)C(=O)Nc1ccc(Br)cc1C(=O)O	-1.6	0.971	/	/	/	/
CSc1ccc(S(=O)(=O)N(CC(=O)Nc2ccc(C)cc2C)c2ccc(C)cc2)cc1	7.8	1.03	/	/	/	/
Cc1nnc(Nc2ccc3c(c2)nc(C)n3C)c2ccccc12	-0.6	1.04	/	/	/	/
COc1ccccc1OCCOc1ccc(/C=C2/SC(=S)N(C)C2=O)cc1	1.6	1.05	/	/	/	/
COc1ccc(CNS(=O)(=O)c2ccc(C)cc2)cc1	6.8	0.986	/	/	/	/
O=C(c1cccc(OCc2ccccc2)c1)N1CCN(c2ccc([N+](=O)[O-])cc2)CC1	8.5	0.895	/	/	/	/
O=C(Nc1ccc(S(=O)(=O)Nc2ncccn2)cc1)c1cccc(Br)c1	15.7	1.07	/	/	/	/
CN1C(=O)/C(=C/c2ccc(-c3ccc(C(=O)O)cc3)o2)SC1=S	76.1*	1.24*	10.8	34.5	0.917	0.985
COc1cc(/C=C/c2nc(O)c([N+](=O)[O-])c(=O)[nH]2)ccc1OCc1ccccc1	7.9	1.05	/	/	/	/
O=C(NC(O)C(Cl)(Cl)Cl)c1ccc([N+](=O)[O-])cc1 (centres undefined)	39.2	1.04	-1.9	5.3	1.01	0.779*
CC(=O)c1cccc(Nc2ncnc3ccc(C)cc23)c1	2.2	1.16	/	/	/	/
CCOc1cc(/C=C2\C(=O)NN(c3ccc(Cl)c(Cl)c3)C2=O)ccc1OC(C)=O	37.7	0.843	28.8	11.4	0.881	0.867
COC(=O)C(Cc1ccccc1)NC(=O)CCN1C(=O)c2cccc3cccc(c23)C1=O (centres undefined)	-5.0	1.03	/	/	/	/
COc1ccc2c(c1)C1C=CCC1C(C(=O)O)N2 (centres undefined)	84.4*	1.19	59.4*	108.5*	1.46*	0.944
O=C(NCc1ccco1)c1cc2nc(-c3ccccc3)cc(C(F)(F)F)n2n1	1.3	1.06	/	/	/	/
COc1ccc(CNC(=O)CSCC(=O)Nc2ccc3ccccc3c2)cc1	4.8	1.04	/	/	/	/
CCOc1cc(/C=C2/SC(=S)NC2=O)cc(Br)c1OCc1ccc(F)cc1	82.6*	1.01	7.6	23.5	0.939	0.975
O=C1NC(=S)N(c2ccccc2)C(=O)/C1=C/c1ccc(-c2ccc(Cl)c(C(=O)O)c2)o1	92.8*	1.04	40.4	90.3*	0.948	0.784*
